Data published in PubChem BioAssay (NCI).
This is part of a sample that, as a whole, favours compounds with a hit. Of some 79,000 tested, about 15% had one in any assay. Calls of active or inactive are those of the source. Cut-off read from the data, not from the text of the source: active = growth inhibition above about 70%; inactive = the rest.

Columns and labels:
[1] = NCI Yeast Anticancer Drug Screen. Data for the rad50 strain (AID 155);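 note: 0% = growth of vehicle-only cultures of the same strain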; settings: S. cerevisiae rad50 strain growth inhibition, stronger effect = higher value
Summary of the method: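 Vehicle-treated cultures provide the reference for the growth inhibition reported for compound-exposed, repair-deficient yeast.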

[2] = NCI Yeast Anticancer Drug Screen. Data for the mec2-1 strain (AID 157); settings: S. cerevisiae mec2-1 strain, stronger effect = higher value
Summary of the method: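 Using mec2-1 yeast: add compound, measure growth, express inhibition versus vehicle-treated cultures.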

[3] = NCI Yeast Anticancer Drug Screen. Data for the sgs1 mgt1 strain (AID 161);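 note: 0% = growth of cultures given vehicle only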; settings: S. cerevisiae sgs1 mgt1 strain, stronger effect = higher value
Summary of the method: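 This yeast growth screen uses a strain with defined DNA-repair lesions; compound-treated growth is compared with vehicle-treated growth.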

[4] = NCI Yeast Anticancer Drug Screen. Data for the cln2 rad14 strain (AID 165);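 note: 0% = growth equal to vehicle treated cultures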; settings: S. cerevisiae cln2 rad14 strain, stronger effect = higher value
Summary of the method: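 Yeast strain cln2 rad14, bearing defects in cell cycle control and DNA repair, serves as the test system; values reflect growth inhibition compared with vehicle.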

[5] = NCI Yeast Anticancer Drug Screen. Data for the bub3 strain (AID 167); settings: S. cerevisiae bub3 mutant strain, stronger effect = higher value
Summary of the method: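 Mutant yeast screening strain plus compound; vehicle-treated cultures serve as the 0% inhibition reference.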

[6] = NCI Yeast Anticancer Drug Screen. Data for the mlh1 rad18 strain (AID 175); settings: S. cerevisiae mlh1 rad18 strain growth inhibition, stronger effect = higher value
Summary of the method: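 Steps: expose repair-defective yeast to compound; measure growth; express inhibition against vehicle-treated controls.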

[7] = at 5.0 µM (retest, dose inferred, filed as 0.5)
[8] = at 50.0 µM (retest, dose inferred, filed as 5.0)

Measured: growth inhibition

CCCCCNc1ccc2c(cc1=O)C(NC(C)=O)CCc1cc(OC)c(OC)c(OC)c1-2 (configuration not stated)
inactive: [1]; [7] 16% | [1]; at 50.0 µM 13.4% | [2]; [7] 10% | [2]; at 50.0 µM 19.8% | [3]; [7] 11% | [3]; at 50.0 µM 18.2% | [4]; [7] 16% | [5]; [7] 21% | [5]; at 50.0 µM 45.2% | [6]; [7] 19% | [6]; at 50.0 µM 24.9%
active: [1]; [8] 89% | [2]; [8] 97% | [3]; [8] 98% | [4]; [8] 93% | [4]; at 50.0 µM 71.7% | [5]; [8] 97% | [6]; [8] 95%

O=c1[nH]c(=O)c2cc([N+](=O)[O-])cc([N+](=O)[O-])c2[nH]1
inactive: [1]; [7] 9% | [1]; at 50.0 µM 50.6% | [2]; [7] 6% | [2]; [8] 57% | [3]; [7] 12% | [3]; at 50.0 µM 54.9% | [4]; [7] -3% | [4]; [8] 63% | [4]; at 50.0 µM 25.7% | [5]; [7] 8% | [6]; [7] 5% | [6]; [8] 38%
active: [1]; [8] 75% | [2]; at 50.0 µM 73.7% | [3]; [8] 78% | [5]; [8] 70% | [5]; at 50.0 µM 78.3% | [6]; at 50.0 µM 75%

O=C(O)CCCCCCCCC(=O)O.[Ag]
active: [1]; [7] 99% | [1]; [8] 99% | [1]; at 50.0 µM 90.2% | [2]; [7] 99% | [2]; [8] 99% | [2]; at 50.0 µM 93% | [3]; [7] 100% | [3]; [8] 99% | [3]; at 50.0 µM 93.8% | [4]; [7] 70% | [4]; [8] 99% | [4]; at 50.0 µM 92.2% | [5]; [7] 99% | [5]; [8] 99% | [5]; at 50.0 µM 92.5% | [6]; [7] 99% | [6]; [8] 99% | [6]; at 50.0 µM 91.5%

COc1ccc(C(=O)C(CN2CCOCC2)CN2CCOCC2)cc1
active: [1]; at 50.0 µM 96.2% | [2]; at 50.0 µM 97.2% | [3]; at 50.0 µM 97.7% | [4]; at 50.0 µM 92.3% | [5]; at 50.0 µM 95.7% | [6]; at 50.0 µM 97.2%
inactive: [1]; [7] 11% | [1]; [8] -10% | [2]; [7] 20% | [2]; [8] -6% | [3]; [7] 23% | [3]; [8] -6% | [4]; [7] 11% | [4]; [8] -11% | [5]; [7] 10% | [5]; [8] -5% | [6]; [7] 18% | [6]; [8] -2%

S=C(NCc1ccccc1)N/N=C/c1ccccn1
active: [4]; [8] 83% | [5]; [8] 72%
inactive: [1]; [7] -22% | [1]; [8] 65% | [1]; at 50.0 µM 20.6% | [2]; [7] 9% | [2]; [8] 57% | [2]; at 50.0 µM 17.4% | [3]; [7] -9% | [3]; [8] 60% | [3]; at 50.0 µM 49.8% | [4]; [7] 23% | [4]; at 50.0 µM 62% | [5]; [7] -22% | [5]; at 50.0 µM 63.9% | [6]; [7] 0% | [6]; [8] 51% | [6]; at 50.0 µM 42.7%

Nc1nc(N)c(-c2cccc(C(F)(F)F)c2)c(Cc2cccc(C(F)(F)F)c2)n1
active: [1]; [8] 98% | [1]; at 50.0 µM 99.6% | [2]; [8] 98% | [2]; at 50.0 µM 99.3% | [3]; [8] 98% | [3]; at 50.0 µM 99.3% | [4]; [8] 91% | [4]; at 50.0 µM 98.9% | [5]; [8] 95% | [5]; at 50.0 µM 99.2% | [6]; [8] 99% | [6]; at 50.0 µM 99.6%
inactive: [1]; [7] -2% | [2]; [7] 14% | [3]; [7] -1% | [4]; [7] 24% | [5]; [7] -4% | [6]; [7] 0%

CC1=C(CO)C(=O)O[C@@H]([C@@H](C)[C@H]2CC[C@H]3[C@@H]4C[C@@H](O)C5=CC=CC(=O)[C@]5(C)[C@H]4CC[C@]23C)C1
active: [1]; at 50.0 µM 71.2% | [3]; at 50.0 µM 85.8% | [6]; at 50.0 µM 90.5%
inactive: [1]; [7] -2% | [1]; [8] 41% | [2]; [7] -24% | [2]; [8] 49% | [2]; at 50.0 µM 46% | [3]; [7] -1% | [3]; [8] -6% | [4]; [7] -1% | [4]; [8] 47% | [4]; at 50.0 µM 55.2% | [5]; [7] 0% | [5]; [8] 40% | [5]; at 50.0 µM 60.6% | [6]; [7] -22% | [6]; [8] 36%

O=C1C(Cl)=CC(=NCl)C=C1Cl
active: [1]; [8] 83% | [1]; at 50.0 µM 89.1% | [2]; [8] 91% | [2]; at 50.0 µM 91% | [3]; [8] 98% | [3]; at 50.0 µM 91.9% | [4]; [8] 100% | [4]; at 50.0 µM 85% | [5]; [7] 84% | [5]; [8] 95% | [5]; at 50.0 µM 89.8% | [6]; [8] 86% | [6]; at 50.0 µM 89%
inactive: [1]; [7] 59% | [2]; [7] 53% | [3]; [7] 27% | [4]; [7] 47% | [6]; [7] 28%

COC(=O)C(=O)C(C(=O)c1ccc(F)cc1)c1nc2n(c1O)C(=N)N=N2 (configuration not stated)
active: [2]; at 50.0 µM 77.6% | [3]; [8] 76% | [6]; [8] 79%
inactive: [1]; [7] 1% | [1]; [8] 52% | [1]; at 50.0 µM 39.6% | [2]; [7] -17% | [2]; [8] 46% | [3]; [7] 19% | [3]; at 50.0 µM 23.9% | [4]; [7] 14% | [4]; [8] 57% | [4]; at 50.0 µM 59.9% | [5]; [7] 14% | [5]; [8] 67% | [5]; at 50.0 µM 35.2% | [6]; [7] 24% | [6]; at 50.0 µM 34.8%
